Results on 6 compounds are retold here after PubChem BioAssay (NCI).

About 83,000 compounds went through this panel and 20% of them were active in at least one assay; those are over-represented in the sample as a whole.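 Compound tested at a single concentration for 48 hours in 96-well plates; a percent growth value below 10 was scored as active.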 A number with no mark means an inactive call. Active and inactive are the calls of the source.

Among the test systems are NCI-H23 lung; NCI-H226 lung; NCI-H322M lung; HOP-62 NSCLC; NCI-H522 lung; A549/ATCC NSCLC; 786-0 renal; COLO 205 colon; DU-145 prostate; K-562 leukemia; MALME-3M melanoma; MDA-MB-231 breast; RXF 393 renal; SF-268 CNS; SF-295 CNS; SF-539 CNS; UACC-257 melanoma; M14 melanoma; HCT-15 colon; HOP-92 NSCLC.
Assay in all cases: NCI-60 one-dose screen, 48 h (100 = growth as untreated, 0 = no growth, -100 = all killed)

As for `CCC1(O)CC(OC2CC(N(C)C)C(OC3CC4OC5CC(=O)C(C)OC5OC4C(C)O3)C(C)O2)c2c(cc3c(c2O)C(=O)c2c(O)ccc(O)c2C3=O)C1C(=O)OC` (stereo not given), the growth in the assay on NCI-H23 lung (10 µM unless noted) is -52.5% (active); with NCI-H226 lung (10 µM unless noted), -8.6% (active); with NCI-H322M lung (10 µM unless noted) it was -32.4% (active); with HOP-62 NSCLC (10 µM unless noted), -26% (active); with NCI-H522 lung (10 µM unless noted) it was -75.4% (active); in the assay with A549/ATCC NSCLC (10 µM unless noted) it was 1.52% (active). The growth in the assay on 786-0 renal (10 µM unless noted) is -35.6% (active); in the assay with COLO 205 colon (10 µM unless noted), -52.1% (active); in the assay on DU-145 prostate (10 µM unless noted), -12.7% (active); in the assay with K-562 leukemia (10 µM unless noted), -39.7% (active); in the assay with MALME-3M melanoma (10 µM unless noted), -95.3% (active); with MDA-MB-231 breast (10 µM unless noted) it was -5.87% (active). Besides, the growth in the assay with RXF 393 renal (10 µM unless noted) is -1.64% (active); in the assay with SF-268 CNS (10 µM unless noted), -14.3% (active); in the assay on SF-295 CNS (10 µM unless noted) it was -32.7% (active); with SF-539 CNS (10 µM unless noted), -55.6% (active); in the assay on UACC-257 melanoma (10 µM unless noted), -3.52% (active); in the assay with M14 melanoma (10 µM unless noted), -95% (active). The growth with HCT-15 colon (10 µM unless noted) is -46.1% (active).

Regarding `COC1CC(CC2CCC(C)C(C(C)C(=O)O)O2)OC2(OC(C)(C3CCC(C)(C4OC(C5OC(O)(CO)C(C)CC5C)CC4C)O3)CC2C)C1C` (stereo not given), the growth was 9.19% (active) with NCI-H23 lung (10 µM unless noted); 22% with NCI-H226 lung (10 µM unless noted); 9.36% (active) in the assay on NCI-H322M lung (10 µM unless noted); 10.1% in the assay with HOP-62 NSCLC (10 µM unless noted); -55.7% (active) with NCI-H522 lung (10 µM unless noted); 7.35% (active) in the assay with A549/ATCC NSCLC (10 µM unless noted). For the same compound, the growth is 6.74% (active) in the assay with 786-0 renal (10 µM unless noted); -12% (active) in the assay with COLO 205 colon (10 µM unless noted); 17.5% in the assay on DU-145 prostate (10 µM unless noted); -67.6% (active) with K-562 leukemia (10 µM unless noted); -96% (active) with MALME-3M melanoma (10 µM unless noted); -21.7% (active) in the assay on MDA-MB-231 breast (10 µM unless noted). Also, the growth in the assay with RXF 393 renal (10 µM unless noted) was 28%; in the assay with SF-268 CNS (10 µM unless noted) it was 10.7%; with SF-295 CNS (10 µM unless noted) it was -39.2% (active); in the assay with SF-539 CNS (10 µM unless noted), -49.1% (active); in the assay on UACC-257 melanoma (10 µM unless noted) it was 7.33% (active); with M14 melanoma (10 µM unless noted), -71.9% (active). Further, the growth with HCT-15 colon (10 µM unless noted) is 5.7% (active).

Regarding `COc1ccc(OC)c(/C=C/[N+](=O)[O-])c1`, the growth in the assay with NCI-H23 lung (10 µM unless noted) was 6.9% (active); with NCI-H226 lung (10 µM unless noted), 11.8%; in the assay with NCI-H322M lung (10 µM unless noted) it was 69.6%; with HOP-62 NSCLC (10 µM unless noted) it was 10.5%; in the assay with HOP-92 NSCLC (10 µM) it was -18% (active); with NCI-H522 lung (10 µM unless noted), -64.1% (active). Besides, the growth in the assay with A549/ATCC NSCLC (10 µM unless noted) is 28.1%; in the assay with 786-0 renal (10 µM unless noted) it was -75.2% (active); in the assay with COLO 205 colon (10 µM unless noted), -51.6% (active); in the assay with DU-145 prostate (10 µM unless noted) it was 19.8%; in the assay on K-562 leukemia (10 µM unless noted), 4.27% (active); in the assay on MALME-3M melanoma (10 µM unless noted), 24.9%. The growth was 5.7% (active) in the assay with MDA-MB-231 breast (10 µM unless noted); -88.7% (active) with RXF 393 renal (10 µM unless noted); 13.1% with SF-268 CNS (10 µM unless noted); -6.84% (active) in the assay on SF-539 CNS (10 µM unless noted); -12% (active) in the assay on UACC-257 melanoma (10 µM unless noted); -11.5% (active) in the assay on M14 melanoma (10 µM unless noted). For the same compound, the growth with HCT-15 colon (10 µM unless noted) is -13.4% (active).

For the compound `CC[C@@]1(O)C[C@H](OC2CC(N(C)C)C(O)C(C)O2)c2c(O)c3c(c(O)c2[C@H]1OC1CC(N(C)C)C(O)C(C)O1)C(=O)c1cccc(O)c1C3=O` (stereo not given in full), the growth was -37.2% (active) in the assay with NCI-H23 lung (10 µM unless noted); -16.2% (active) with NCI-H226 lung (10 µM unless noted); -31.5% (active) in the assay on NCI-H322M lung (10 µM unless noted); -20.2% (active) in the assay with HOP-62 NSCLC (10 µM unless noted); -65% (active) with NCI-H522 lung (10 µM unless noted); 1.57% (active) with A549/ATCC NSCLC (10 µM unless noted). Moreover, the growth in the assay on 786-0 renal (10 µM unless noted) was -2.72% (active); with COLO 205 colon (10 µM unless noted), -20.5% (active); in the assay with DU-145 prostate (10 µM unless noted), -4.8% (active); in the assay on K-562 leukemia (10 µM unless noted) it was -28.5% (active); with MALME-3M melanoma (10 µM unless noted), -93.7% (active); in the assay on MDA-MB-231 breast (10 µM unless noted), -9.74% (active). In addition, the growth in the assay on RXF 393 renal (10 µM unless noted) was 0.503% (active); with SF-268 CNS (10 µM unless noted), -19.3% (active); in the assay on SF-295 CNS (10 µM unless noted), -27.2% (active); in the assay with SF-539 CNS (10 µM unless noted), -48.9% (active); in the assay on UACC-257 melanoma (10 µM unless noted), 2.59% (active); in the assay on M14 melanoma (10 µM unless noted) it was -87.2% (active). The growth with HCT-15 colon (10 µM unless noted) is -49.7% (active).

Regarding `CC1=C(CO)C2=C(C)C3(CC3)[C@@](C)(O)C(=O)C2=C1`, the growth was -18.2% (active) in the assay with NCI-H23 lung (10 µM unless noted); -28.6% (active) in the assay on NCI-H226 lung (10 µM unless noted); -24.9% (active) with NCI-H322M lung (10 µM unless noted); -36% (active) in the assay with HOP-62 NSCLC (10 µM unless noted); -81.7% (active) in the assay with NCI-H522 lung (10 µM unless noted); 2.23% (active) in the assay on A549/ATCC NSCLC (10 µM unless noted). The growth was -21.3% (active) in the assay with 786-0 renal (10 µM unless noted); -40.1% (active) with COLO 205 colon (10 µM unless noted); -20.1% (active) with DU-145 prostate (10 µM unless noted); 26.3% with K-562 leukemia (10 µM unless noted); -87.5% (active) in the assay with MALME-3M melanoma (10 µM unless noted); 4.5% (active) with MDA-MB-231 breast (10 µM unless noted). In addition, the growth with RXF 393 renal (10 µM unless noted) is 8.42% (active); in the assay with SF-268 CNS (10 µM unless noted), 4.48% (active); in the assay with SF-295 CNS (10 µM unless noted) it was -8.22% (active); in the assay with SF-539 CNS (10 µM unless noted), -62.8% (active); with UACC-257 melanoma (10 µM unless noted), -1.44% (active); in the assay with M14 melanoma (10 µM unless noted) it was -59.3% (active). Moreover, the growth in the assay with HCT-15 colon (10 µM unless noted) was -22.2% (active).

As to `S=C(SSC(=S)N1CCCCC1)N1CCCCC1`, the growth in the assay with NCI-H23 lung (10 µM) was 101%; in the assay with NCI-H23 lung (100 µM) it was -5.33% (active); with NCI-H226 lung (10 µM), 104%; with NCI-H226 lung (100 µM), 10.4%; in the assay on NCI-H322M lung (10 µM), 102%; in the assay on NCI-H322M lung (100 µM), 32%. Besides, the growth with HOP-62 NSCLC (10 µM) is 110%; with HOP-62 NSCLC (100 µM), 37.6%; in the assay with HOP-92 NSCLC (10 µM), 101%; with HOP-92 NSCLC (100 µM), 9.88% (active); with NCI-H522 lung (10 µM), 87%; in the assay with NCI-H522 lung (100 µM), -44.2% (active). In addition, the growth in the assay with A549/ATCC NSCLC (10 µM) is 93.3%; in the assay on A549/ATCC NSCLC (100 µM), 26.1%; in the assay with 786-0 renal (10 µM), 98.7%; in the assay on 786-0 renal (100 µM), -3.71% (active); in the assay on COLO 205 colon (10 µM), 110%; in the assay on COLO 205 colon (100 µM), -69.1% (active). The growth with DU-145 prostate (10 µM) was 107%; in the assay with DU-145 prostate (100 µM), 9.68% (active); in the assay on K-562 leukemia (10 µM) it was 102%; in the assay with K-562 leukemia (100 µM), -13.7% (active); in the assay on MALME-3M melanoma (10 µM), 124%; in the assay with MALME-3M melanoma (100 µM), -76.9% (active). Moreover, the growth in the assay with MDA-MB-231 breast (10 µM) is 104%; in the assay on MDA-MB-231 breast (100 µM), -35.8% (active); with RXF 393 renal (10 µM), 114%; in the assay with RXF 393 renal (100 µM), -15.7% (active); with SF-268 CNS (10 µM), 101%; in the assay on SF-268 CNS (100 µM), 0.593% (active). The growth in the assay on SF-295 CNS (10 µM) was 97.3%; in the assay with SF-295 CNS (100 µM), 1.68% (active); in the assay with SF-539 CNS (10 µM), 104%; in the assay on SF-539 CNS (100 µM), -61.6% (active); in the assay with UACC-257 melanoma (10 µM), 87.7%; in the assay with UACC-257 melanoma (100 µM), 40.5%. Also, the growth in the assay on M14 melanoma (10 µM) is 92.6%; with M14 melanoma (100 µM), -49.6% (active); in the assay on HCT-15 colon (10 µM) it was 90.1%; in the assay with HCT-15 colon (100 µM), 5.6% (active).
